Compound activity from PubChem.
This is a sample that favours compounds with a hit; in the whole collection about 6.8% have one here.
NADH enzymes = inhibitors of enzymes used to reach an NAD/NADH endpoint | coupled PK/LDH NADH assays, four targets | IC50, µM (doses to about 10 µM), inactives show top-dose inhibition | actives 0.02% (n = 65,000) | AID 774;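 active means single-dose screening hits from any of four coupled enzyme assays that gave an IC50 when retested across doses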;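 further: the DPM-DC format reads NADH fluorescence rather than 340 nm absorbance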
A340 absorber = absorbance at 340 nm; fold change at 10 µM; compound absorbance at 340 nm, fold over control; 65,000 tested, under 10 active;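 active means at 10 µM dose, initial 340 nm absorbance at least 2 fold that of control wells; inactive means change under 2 fold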;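 further: initial absorbance extrapolated from kinetic A340 decline of NADH oxidation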
Spn PMK inh = blocks S. pneumoniae phosphomevalonate kinase | inhibition, % at 10 µM | AID 539 | purified PMK, PK/LDH-coupled NADH absorbance 340 nm | actives 0.49% (n = 65,000);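 active means top-ranked compounds by inhibition in the single 10 µM screen, taking a fixed number of the strongest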;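 further: 0% = full reaction with DMSO carrier and 100% = background rate without enzyme reaction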
Autofluor 339 = intrinsic fluorescence of library compounds, ex339/em460 – biochemical, MLSMR library, data from DPM-DC assay, artefact control, profiling panel; fluorescence fold increase at 10 µM; actives 5.5% (n = 65,000); AID 709; compound autofluorescence, ex339/em460 nm, NADH buffer; stronger effect = higher value; 1 = no-compound wells, NADH background;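 active means at 10 µM, mean starting fluorescence two-fold or more over control wells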;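 further: signal is the first read of a kinetic run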
DPM-DC inhibit = inhibitors of Streptococcus pneumoniae diphosphomevalonate decarboxylase; purified DPM-DC, PK/LDH coupled NADH fluorescence; calls only at 10 µM; actives 0.49% (n = 65,000); AID 556;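 active means the 320 compounds with the highest percent inhibition in the single-dose primary screen, excluding strongly autofluorescent ones, cut at about 32% in these data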;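 further: kinetic rate of NADH fluorescence loss reporting ADP formed by the decarboxylase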
MK inhibit = S. pneumoniae mevalonate kinase inhibition | purified MK, PK/LDH-coupled NADH absorbance 340 nm | inhibition, % at 10 µM | actives 0.48% (n = 65,000) | AID 555;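 active means ranked among the strongest by inhibition in the single 10 µM screen, a fixed top-ranked set picked for dose follow-up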
Active calls of the source: *; i = inactive; / = no result shown; + = active, no number; [ ] = another dose, or the depositor's remark.

SMILES	NADH enzymes	A340 absorber	Spn PMK inh	Autofluor 339	DPM-DC inhibit	MK inhibit
CCOC(=O)CCc1c(C)n(CC)c2cc(-c3ccccc3OC)nn2c1=O	13%	1	13	3.6*	i	0
O=C(CCN1C(=O)c2ccccc2C1=O)NC1=NCCS1	19%	0.82	51*	1	i	6
CCOC(=O)C1=C(C)NC2=C(C(=O)CC(C)(C)C2)C1c1ccc(N(C)C)cc1 (configuration not stated)	4%	1	0	1.2	i	0
Oc1ccc(-c2onc(C(F)(F)F)c2-c2cscn2)c(O)c1	2%	0.98	17	1	i	0
CC(=O)N1CCc2cc(S(=O)(=O)NC3CCCc4ccccc43)ccc21 (configuration not stated)	9%	1.1	27*	1.1	i	0
CC(C)COC(=O)NCC12C=CC(O1)C1C(=O)N(c3ccc(Cl)cc3)C(=O)C12 (configuration not stated)	4%	1	25*	1	i	0
Cc1ccc(-c2cc(-c3nnc(SCC(=O)N(C)CCC#N)n3N)c3ccccc3n2)cc1	9%	1.1	10	4.2*	/	8
Cc1nc2cc(NC(=O)NCc3ccco3)ccc2n1C	39%	0.97	8	1.1	+	10
Cc1ccc2nc(-c3ccccc3)cn2c1	8%	1	12	2.9*	i	0
COc1ccc(N(CC(=O)Nc2cc(OC)ccc2OC)S(C)(=O)=O)cc1	17%	1	0	1.1	i	51*
Cc1ccc(NC(=O)CSc2nnc(Cn3cnc4ccccc43)o2)cc1	7%	0.97	12	1.2	i	8
Cc1ccc(NC(=O)CCC(=O)OCCCC(F)(F)C(F)(F)F)cc1	4%	0.98	11	1.1	i	0
CCC(C)NC(=O)CSC1=Nc2ccccc2C2=NC(CC(=O)NCc3ccc(F)cc3)C(=O)N12 (configuration not stated)	8%	1	8	2.8*	i	17
Cn1ncc(Cl)c1C(=O)Nc1cccnc1	4%	1	13	1.1	i	0
O/N=C1/CCc2cccc3cccc1c23	5%	1	11	1.2	i	5
CCN1CCN(C(=O)Nc2cccc3ccccc23)CC1	2%	1	0	1.6	i	6
O=C(CN1CCOc2ccccc21)N1CCCC1	4%	1	2	1.1	i	6
Cc1ccn2cc(-c3ccc(S(=O)(=O)N4CCOCC4)cc3)nc2c1	8%	1.1	10	2.2*	/	5
Cc1ccc(S(=O)(=O)N2CCOCC(=O)NCCOCCNC(=O)COCC2)cc1	11%	0.99	0	1	+	4
Fc1ccc(CSc2nc3ncccc3[nH]2)cc1	0%	1	1	1.1	i	0
COc1ccc(N2CCN(C(=O)c3cc4c(-c5cccc(OC)c5)nn(C)c4s3)CC2)cc1	7%	1	12	0.96	i	9
COc1ccc2nc(Nc3nc(C)c(C(C)=O)s3)sc2c1	7%	1	11	2*	i	9
Cc1ccc(CN(Cc2cc3cc(C)ccc3[nH]c2=O)C(=O)N2CCOCC2)cc1	14%	1	15	1.6	i	8
CCc1ccc(C2CC(c3ccccc3C)n3nc(N)nc3N2)cc1 (configuration not stated)	7%	1.1	4	1.2	i	7
COC(=O)C1=CNC=C(C(=O)OC)C1c1ccc(C(=O)OC)cc1	9%	1.1	14	2.1*	/	4
COc1ccc(NC(=O)c2oc3ccccc3c2NC(=O)c2ccco2)c(OC)c1	5%	1.1	9	5.1*	/	0
CCOC(=O)c1ccccc1NC(=O)CN(c1ccccc1)S(=O)(=O)N(C)C	6%	1	7	1.1	i	7
CCOC(=O)C1=C(C)Nc2ccccc2N=C1NC(=O)CCCN1C(=O)c2ccccc2C1=O	10%	0.99	27*	1.1	i	2
NC(=O)CCN(Cc1ccccc1)S(=O)(=O)c1ccccc1	11%	1	28*	1.1	i	5
